Test results taken from PubChem BioAssay AID485358 (National Center for Advancing Translational Sciences (NCATS), 2010).
Where “and” joins values, the source holds several entries; their conditions need not be identical. Equal values may be shown once. Hit rate of the full screen: of about 340,000 compounds, about 1,800 (0.53%) were called active.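 The calls were made as follows: active = activation over 3 SD above normal in the single-dose calcium agonist read (cut at about 30% in these data); inactive = the rest.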 This excerpt belongs to a sample that is enriched for actives.

Each compound was assayed against D(2) dopamine receptor (Homo sapiens) (UniProt P14416) (assay: HTS Assay for Allosteric Agonists of the Human D2 Dopamine Receptor: Primary Screen for Agonists). Conditions: HEK293 T-REx D2 cells, calcium flux agonist mode; at 2 µM; stronger effect = higher value.
Summary of the method: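 Tetracycline-induced HEK293 T-REx cells with force-coupled D2 receptor, plated overnight at 30 C, loaded with no-wash calcium dye. After a 10 s baseline, compound was pin-added and calcium flux read kinetically for 180 s; calcium rises flagged agonists.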
Also: 0% is about no effect.

Chain of D(2) dopamine receptor (Homo sapiens) (P14416 whole entry, looked up): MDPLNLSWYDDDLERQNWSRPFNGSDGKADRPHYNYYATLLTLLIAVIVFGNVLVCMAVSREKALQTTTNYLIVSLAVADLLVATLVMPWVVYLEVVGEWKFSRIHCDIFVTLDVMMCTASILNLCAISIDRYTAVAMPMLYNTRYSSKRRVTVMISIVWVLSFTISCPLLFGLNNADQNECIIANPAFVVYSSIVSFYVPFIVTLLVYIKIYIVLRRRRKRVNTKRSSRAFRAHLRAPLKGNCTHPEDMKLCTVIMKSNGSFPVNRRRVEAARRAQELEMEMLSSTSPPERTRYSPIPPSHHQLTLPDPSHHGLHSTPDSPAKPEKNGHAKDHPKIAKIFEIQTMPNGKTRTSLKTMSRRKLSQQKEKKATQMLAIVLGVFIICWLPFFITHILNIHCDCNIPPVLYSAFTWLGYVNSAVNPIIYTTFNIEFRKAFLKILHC

Row | SMILES | activation
1 | COc1cccc(-c2ccc3c(c2)S(=O)(=O)c2cccc(C(=O)O)c2C3=O)c1OC | 1.73% (inactive)
2 | Cc1ccccc1N1CCN(CCCOc2ccc3c(C)cc(=O)oc3c2)CC1 | 80.1% (active)
3 | CNCC(O)c1ccc(O)c(O)c1 (stereo unspecified) | 64.9% (active)
4 | Cc1cc(C)cc(NC(=O)CSc2nc3nccnc3c(=O)n2CCc2c[nH]c3ccccc23)c1 | 0.038% (inactive)
5 | Cn1ccc2cc(S(=O)(=O)N3CCCC(C(=O)NCc4ccccc4F)C3)ccc21 (stereo unspecified) | -0.715% (inactive)
6 | CCC(=O)Nc1ccc2c(c1)nc(CCN1CCN(c3ccccn3)CC1)n2C | 78.2% (active)
7 | COC(=O)c1ccc(NC(=O)c2cnn(-c3ccc(Cl)cc3)c2C2CCN(C(=O)OC(C)(C)C)CC2)cc1 | -0.0655% (inactive)
8 | O=C(c1cc2ccccc2o1)N1CCN(Cc2ccccc2)CC1 | 0.213% (inactive)
9 | CCCCNC(=O)CSc1nc2cc3c(cc2c(=O)n1CCCCCC(=O)NCc1ccc2c(c1)OCO2)OCO3 | 0.322% (inactive)
10 | O=C(COC(=O)CCc1ccc(S(=O)(=O)N2CCOCC2)cc1)Nc1cccc(Cl)c1 | 1.09% (inactive)
11 | O=C(c1ccc(Cl)cc1)c1ccc(OCC(O)CN2CCCCC2)cc1 (stereo unspecified) | 0.406% (inactive)
12 | Cc1csc2nc(COC(=O)c3ccccc3NC(=O)c3ccccc3Cl)cc(=O)n12 | 0.344% (inactive)
13 | O=C(CN1CCN(c2ccccc2)CC1)Nc1ccc(F)cc1 | 19.7% (inactive)
14 | CCNS(=O)(=O)c1ccc(NC(=O)CSc2nc(-c3ccco3)cc(C(F)(F)F)n2)cc1 | -0.45% (inactive)
15 | CC(=O)NCC(O)c1ccc([N+](=O)[O-])cc1 (stereo unspecified) | -2.19% (inactive)
16 | COc1ccc(-n2c(=O)c3sc4ccccc4c3n(CC(=O)Nc3cccc(C)c3)c2=O)cc1 | 1.94% (inactive)
17 | O=C(CN1CCN(C(=O)c2ccco2)CC1)Nc1ccc(Cl)c(C(F)(F)F)c1 | -0.254% (inactive)
18 | O=C(c1c(F)cccc1Cl)N1CCN(c2ccccn2)CC1 | -0.0487% (inactive)
19 | Cn1c2ccccc2c2c(C(=O)N3CCN(c4ccc(F)cc4)CC3)cn(C3CCCC3)c(=O)c21 | 0.715% (inactive)
20 | Cc1csc2nc(COc3ccc(NC(=O)COc4ccccc4)cc3)cc(=O)n12 | -0.592% (inactive)
21 | Cc1c(NC(=O)c2cc(=O)c3ccccc3o2)c(=O)n(-c2ccccc2)n1C | 0.0233% (inactive)
22 | CCc1ccccc1NC(=O)Cc1ccc(NC(=O)N2CCCCc3ccccc32)cc1 | 0.173% (inactive)

Row | SMILES | activation
23 | COc1cccc(NC(=O)N(Cc2cn(C)c3ccccc23)C2CCCCCC2)c1 | 0.628% (inactive)
24 | COc1ccc(CNC(=O)CCc2c(C)nn(-c3ccc(N4CCCC4)nn3)c2C)cc1 | -0.779% (inactive)
25 | Cc1ccccc1CNC(=O)C1CCCN(S(=O)(=O)N(C)c2ccc(F)cc2)C1 (stereo unspecified) | -0.556% (inactive)
26 | CC1CCN(S(=O)(=O)c2ccc3c(c2)N(CC(=O)NCc2ccccc2Cl)C(=O)CO3)CC1 | -0.934% (inactive)
27 | CCN(CC)c1ccc2oc(=O)c(C)nc2c1 | 33.2% (active)
28 | Cc1cc(=O)oc2cc(OCCC[n+]3ccccc3)ccc12 | 0.774% (inactive)
29 | O=C(COc1coc(CN2CCN(c3ccccc3)CC2)cc1=O)Nc1ccccc1F | 45.8% (active)
30 | CCc1ccc2oc(-c3ccc(N)cc3)nc2c1 | 0.79% (inactive)
31 | O=C(NCCCc1ccccc1)C1CCC(=O)N(CCc2ccc(Cl)cc2)C1 (stereo unspecified) | -1.17% (inactive)
32 | O=C(CC1NCCc2ccccc21)Nc1cccc(Cl)c1 (stereo unspecified) | 35.2% (active)
33 | O=C(c1ccc2ccccc2n1)N1CCN(c2ccccc2Cl)CC1 | 1.21% (inactive)
34 | CCn1c(=O)c(=O)n(CC)c2cc(N3CCCCC3)c(NC(=O)c3cccc(F)c3)cc21 | -0.09% (inactive)
35 | Cc1cc(OC(C)C(=O)Nc2sc3c(c2C(N)=O)CCCC3)ccc1Cl (stereo unspecified) | -0.192% (inactive)
36 | O=C(Cc1ccc(Br)cc1)N1CCN(c2ccccn2)CC1 | 0.551% (inactive)
37 | N#C/C=C/N1CCN(Cc2ccc3c(c2)OCO3)CC1 | 0.771% (inactive)
38 | COc1ccc(Cl)cc1NC(=O)Cn1c(=O)c2ccccc2n2nncc12 | 0.159% (inactive)
39 | COC(=O)CN1C(=S)N(c2ccccc2)C(=O)C1CC(=O)Nc1ccc(Cl)cc1 (stereo unspecified) | -0.464% (inactive)
40 | Cc1ccccc1C(=O)N(Cc1ccc(N(C)C)cc1)CC1CCCO1 (stereo unspecified) | -0.0491% (inactive)
41 | CCN1CCN(c2ncc3c(n2)CC(c2ccccc2O)CC3=O)CC1 (stereo unspecified) | -0.199% (inactive)
42 | Cn1nnnc1SCCCNCc1ccc(Cl)cc1 | 0.973% (inactive)
43 | COc1cc(C(CCN2CCN(c3ccccc3)CC2)c2c(OC)cc(OC)c3ccc(=O)oc23)cc(OC)c1OC (stereo unspecified) | 25.6% (inactive)
44 | O=C(CN1CCN(c2ccccc2F)CC1)c1ccc2c(c1)OCO2 | 34.1% (active)

Row | SMILES | activation
45 | Cc1cc(C)c(/C=C2\C(=O)Nc3ccccc32)[nH]1 | 39.4% (active)
46 | Cc1n[nH]c(C)c1S(=O)(=O)N1CCCC(C(=O)Nc2ccc(Br)cc2)C1 (stereo unspecified) | 0.576% (inactive) and 0.392% (inactive)
47 | Cc1cc(C)cc(NC(=O)COc2coc(CN3CCN(c4ccccc4)CC3)cc2=O)c1 | 5.66% (inactive)
48 | COc1ccc(CCNC(=O)c2cc3cccc4c3n2CC(C)S4)c(OC)c1OC (stereo unspecified) | -0.932% (inactive)
49 | CCOc1ccc(N(CC)C(=O)c2noc3c2COc2ccc(C)cc2-3)cc1 | 0.123% (inactive)
50 | CC(C)OC(=O)C(C#N)c1nc2ccccc2nc1N1CCN(Cc2ccc3c(c2)OCO3)CC1 (stereo unspecified) | 48.3% (active)
51 | c1ccc(-c2cnc(CN3CCN(c4ccccc4)CC3)o2)cc1 | 40% (active)
52 | CCOc1ccc(/C=C(\C#N)c2nc3ccccc3c(=O)[nH]2)cc1OC | -1.7% (inactive)
53 | COc1cccc(CNc2nccn(-c3ccc(OC)c(OC)c3)c2=O)c1 | 0.433% (inactive)
54 | COc1ccc(OC)c(C(=O)c2ccc(C(=O)N3CCN(Cc4csc(C)n4)CC3)cc2)c1 | 37.6% (active)
55 | CCOc1cc(/C=C(\C#N)c2nc(-c3cccs3)c(NC(C)=O)s2)ccc1O | 31.5% (active)
56 | O=C(/C=C(O)/C=C/c1ccc(O)cc1)/C=C/c1ccc(O)cc1 | 57.4% (active)
57 | CC(C)(C)OC(=O)NCCCCCC(=O)N/N=C/c1coc2ccccc2c1=O | 0% (inactive)
58 | Cc1ccc(NC(=O)C2CCCN(S(=O)(=O)c3c(C)noc3C)C2)c(C)c1 (stereo unspecified) | -0.264% (inactive)
59 | COc1ccccc1NC(=O)CSc1oc(-c2ccco2)nc1S(=O)(=O)c1ccc(Br)cc1 | -0.604% (inactive)
60 | COc1ccc(OC)c(C(=O)c2coc3ccc(O)c(CN4CCOCC4)c23)c1 | 0.863% (inactive)
61 | COc1ccccc1CNc1ccc(-c2nc(-c3ccccc3C)no2)cc1[N+](=O)[O-] | 2.39% (inactive)
62 | COc1ccc(N2CCN(Cc3nnc(-c4ccccc4)o3)CC2)cc1 | 0% (inactive)
63 | CCOc1cccc(CC(=O)N2CCc3c([nH]c4ccccc34)C2c2ccc(F)cc2)c1OCC (stereo unspecified) | -0.484% (inactive)
64 | CCN(CCCNC(=O)c1ccc(Sc2ccc(C)cc2)c(NC(C)=O)c1)c1cccc(C)c1 | 0.373% (inactive)
65 | CCOC(=O)c1c(C)[nH]c(CCC(=O)Nc2ccc(OC)c(OC)c2)c1C | -0.832% (inactive)
66 | OC(COc1ccc2c(c1)CCC2)CN1CCN(c2cccc(Cl)c2)CC1 (stereo unspecified) | 55.1% (active)

Row | SMILES | activation
67 | Cc1cccc(OCC(O)CN2CCN(CCN3C(=O)c4cccc5cccc(c45)C3=O)CC2)c1C (stereo unspecified) | -0.617% (inactive)
68 | Cc1ccc(CN2C(=O)N/C(=C/c3cc(C)n(-c4ccccn4)c3C)C2=O)cc1 | -1.58% (inactive)
69 | CCc1ccc2oc(-c3ccc(NC(=O)c4cc5ccccc5o4)cc3)nc2c1 | 0.271% (inactive)
70 | CCS(=O)(=O)N1CCC(C(=O)N2CCN(c3ccccc3)CC2)CC1 | 4.45% (inactive)
71 | O=C(NCCc1c[nH]c2ccccc12)C1CCN(Cc2ccc(Br)cc2)CC1 | -0.253% (inactive)
72 | Cc1cc(C)cc(NC(=O)Cn2nc(N3CCN(c4ccccc4)CC3)ccc2=O)c1 | 0.0127% (inactive)
73 | CCCn1c2ccccc2c2cnn(CC(=O)N3CCCC(C(=O)OCC)C3)c(=O)c21 (stereo unspecified) | 0.474% (inactive)
74 | CC(C)c1csc(CN2CCC(CO)(Cc3ccccc3)CC2)n1 | 0.222% (inactive)
75 | COc1ccc(-c2nc(S(=O)(=O)c3ccccc3)c(N3CCCCC3)o2)cc1 | -0.427% (inactive)
76 | CC(C)CCN1CCN(Cc2cn[nH]c2C2CCCCC2)CC1CCO (stereo unspecified) | 71.9% (active)
77 | O=C(CCN1CCN(C/C=C/c2ccccc2)CC1)Nc1cccc(F)c1 | 1.58% (inactive)
78 | CCCCCn1c(=O)[nH]c2cc(C(=O)NCCCN3CCCCC3C)ccc2c1=O (stereo unspecified) | 1.64% (inactive)
79 | c1ccc2cc3[nH]c(CN4CCCCC4)nc3cc2c1 | 39.6% (active)
80 | N#Cc1ccsc1NC(=O)CN1CCN(S(=O)(=O)c2cc(Cl)ccc2Cl)CC1 | 3.35% (inactive)
81 | COc1cccc(NC(=O)C2CCCN(c3ncnc4c3nc3n4CCCCC3)C2)c1 (stereo unspecified) | 60.2% (active)
82 | O=[N+]([O-])c1ccc(N2CCN(CC(O)COc3ccccc3)CC2)cc1 (stereo unspecified) | -0.607% (inactive)
83 | CSc1cccc(NC(=O)CN2C(=O)CCc3cc(S(=O)(=O)N4CCCCC4)ccc32)c1 | 1.49% (inactive)
84 | Cc1ccccc1OCC(O)CN1CCN(c2ccccn2)CC1 (stereo unspecified) | 64.7% (active)
85 | O=C(CCN1CCN(C/C=C/c2ccccc2)CC1)Nc1ccccc1Cl | 76% (active)
86 | COc1ccc(NC(=O)NC(C)c2c(-n3cccc3)sc(C)c2C)cc1OC (stereo unspecified) | 0.829% (inactive)
